Inhibition data for 99 compounds are collected here from PubChem BioAssay AID1347420 (Sanford-Burnham Center for Chemical Genomics, 2020).

Several values for one entry are separate records, joined by “and”; a condition that tells them apart may be missing. Identical values can stand only once. Screen size: about 1,300 compounds; about 980 (75%) were called active. Another 4% or so got no clear call; they are omitted. Some of the results follow. Values without a mark were called inactive.

Chain of Sulfhydryl oxidase 1 (Homo sapiens) (O00391 whole entry, looked up): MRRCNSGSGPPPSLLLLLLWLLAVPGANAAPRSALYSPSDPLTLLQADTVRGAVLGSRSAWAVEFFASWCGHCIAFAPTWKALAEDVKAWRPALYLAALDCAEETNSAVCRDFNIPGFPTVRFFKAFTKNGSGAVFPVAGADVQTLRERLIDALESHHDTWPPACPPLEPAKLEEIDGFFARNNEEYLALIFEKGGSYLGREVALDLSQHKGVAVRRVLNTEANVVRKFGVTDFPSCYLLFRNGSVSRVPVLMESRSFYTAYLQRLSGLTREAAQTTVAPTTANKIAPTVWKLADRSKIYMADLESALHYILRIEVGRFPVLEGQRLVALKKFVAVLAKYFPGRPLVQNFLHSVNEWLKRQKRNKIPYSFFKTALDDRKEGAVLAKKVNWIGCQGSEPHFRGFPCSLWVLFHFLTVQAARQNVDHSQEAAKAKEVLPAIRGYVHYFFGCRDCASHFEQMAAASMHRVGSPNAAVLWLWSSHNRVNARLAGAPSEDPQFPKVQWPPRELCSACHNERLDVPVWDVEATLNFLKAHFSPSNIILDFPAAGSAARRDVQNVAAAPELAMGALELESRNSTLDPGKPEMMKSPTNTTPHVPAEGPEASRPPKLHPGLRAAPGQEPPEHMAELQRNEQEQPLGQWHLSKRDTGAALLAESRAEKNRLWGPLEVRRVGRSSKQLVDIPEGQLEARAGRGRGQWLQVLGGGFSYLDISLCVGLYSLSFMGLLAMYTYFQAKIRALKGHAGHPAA

This experiment concerns the target Sulfhydryl oxidase 1 (Homo sapiens) (UniProt O00391). Briefly: QSOX1 enzyme inhibitors, primary screen, biochemical, HyperBlu H2O2 luminescence, HTS (AID 1347420). Note: values above 100% were filed as inconclusive. As to conditions: recombinant QSOX1, HyperBlu H2O2 luminescence, at 12.5 µM, stronger effect = higher value; active = any value above zero unless noted.
In the case of `NC(=NCCC[C@H](N)C(=O)O)N[N+](=O)[O-]`, the inhibition was 7.4% (active).

Regarding `NC(N)=NOCCC(N)C(=O)O` (centres undefined), the inhibition is 8.2% (active). For `c1ccc2sc(C3(N4CCCCC4)CCCCC3)cc2c1` the value was -3%; for `Ic1ccccc1CNC1C2CCN(CC2)C1C(c1ccccc1)c1ccccc1` (centres undefined), 11% (active); for `NC(=O)c1ccc(OCC(O)CN2CC=C(c3ccc(F)cc3)CC2)cc1` (centres undefined), -3.1%. The result for `O=C(O)c1cc[c]([Hg][Cl])cc1` reads 1% (active); that for `Oc1ccc2c3c1O[C@H]1c4[nH]c5c(c4C[C@@]4(O)[C@@H](C2)N(CC2CC2)CC[C@]314)C[C@@]1(O)[C@H]2Cc3ccc(O)c4c3[C@@]1(CCN2CC1CC1)[C@H]5O4`, 25.2% (active); that for `NCCc1c[nH]c2ccc(C(N)=O)cc12`, 26.8% (active). For `NC(=O)CN1CC(O)CC1=O` (centres undefined) the value was 15.4% [setting not given] (active); for `C[C@H](Cc1ccc2c(c1)OC(C(=O)O)(C(=O)O)O2)NC[C@H](O)c1cccc(Cl)c1`, 13.4% (active).

`COc1ccc2c(c1)[C@@]13CCCC[C@H]1[C@@H](C2)NCC3`: the inhibition was -2.6% [setting not given]. For `CCCN(CCC)[C@@H]1CCc2ccc(O)cc2C1` the value was 10.7% (active); for `O=[N+]([O-])c1ccc2nc(N3CCNCC3)ccc2c1`, 15.5% (active); for `Cc1c(C(=O)c2cccc3ccccc23)c2cccc3c2n1[C@H](CN1CCOCC1)CO3`, -2.1% [setting not given]. The result for `CCCCCCCCCCCCCC(=O)O[C@@H]1[C@@H](C)[C@@]2(O)[C@@H](C=C(CO)C[C@@]3(O)C(=O)C(C)=C[C@@H]23)C2C(C)(C)[C@@]21OC(C)=O` (some centres undefined) reads -11.5%; that for `NNC(N)=O`, 13% (active); that for `CN(N=O)c1ccc(O)c(O)c1`, 9% (active). For `O=P1(N(CCCl)CCCl)NCCCO1` (centres undefined) the value was -3.8%. As for `Nc1ccc(CCN2CCN(c3cccc(C(F)(F)F)c3)CC2)cc1`, the inhibition was 27.1% (active). The result for `O=c1[nH]c2ccccc2n1CCCN1CCC(n2c(=O)[nH]c3cc(Cl)ccc32)CC1` reads 4.5% [setting not given] (active); that for `C=CCN1CC[C@]23c4c5ccc(O)c4O[C@@H]2/C(=N/N=C2\CC[C@@]4(O)C6Cc7ccc(O)c8c7[C@@]4(CCN6CC=C)[C@@H]2O8)CC[C@@]3(O)C1C5`, 29.2% (active); that for `CC12CCC3C(CCC4=C(O)C(=O)CCC43C)C1CCC2=O` (centres undefined), 1.5% [setting not given] (active). The result for `Cc1ncc(CNC(=O)N(CCCl)N=O)c(N)n1` reads 13.2% (active); that for `CN1C2CCC1CC(OC(c1ccccc1)c1ccccc1N)C2` (centres undefined), 14.6% (active). Take `c1ccc2c(c1)OCC(C1=NCCN1)O2` (centres undefined): the inhibition was 3.2% (active). The result for `O=C(O)CCCc1ccc(N(CCCl)CCCl)cc1` reads 18% [setting not given] (active). Take `COc1ccc(C(=O)N2CCCC2=O)cc1`: the inhibition is 20.3% [setting not given] (active).

`COC(=O)N1CCN(C(=O)Cc2ccc(Cl)c(Cl)c2)C(CN2CCCC2)C1` (centres undefined): the inhibition is 13.5% (active). For `CCCN(CCC)C1CCc2ccc(O)cc2C1` (centres undefined) the value was 28.1% (active); for `CCCN1CCC[C@@H]2Cc3[nH]ncc3C[C@H]21`, 5.1% (active); for `O=C1CCCN1CC#CCN1CCCC1`, 12.7% [setting not given] (active). The result for `C[C@H](N)Cc1cccc(C(F)(F)F)c1` reads 4.9% [setting not given] (active). The result for `C=CCN1CC[C@]23c4c5ccc(O)c4O[C@H]2/C(=N/NC(=O)c2ccccc2)CC[C@@]3(O)[C@H]1C5` reads 24.9% [setting not given] (active); that for `O=C1NCN(c2ccccc2)C12CCN(CC1COc3ccccc3O1)CC2` (centres undefined), 5.7% (active). Turning to `O=C(O)c1nn(Cc2ccc(Cl)cc2Cl)c2ccccc12`, the inhibition is -13% [setting not given]. For `C[C@]12N[C@H](Cc3ccccc31)c1ccccc12` the value was -13.1% [setting not given]; for `C=C(C)[C@H]1Cc2c(ccc3c2O[C@@H]2COc4cc(OC)c(OC)cc4[C@@H]2C3=O)O1`, -11.7% [setting not given]; for `CCn1cnc2c(Nc3cccc(Cl)c3)nc(N[C@@H]3CCCC[C@@H]3N)nc21`, 10.8% (active).

`CN(C(=O)Cc1ccc(Cl)c(Cl)c1)C(CN1CCCC1)c1cccc(OCC(=O)O)c1` (centres undefined): the inhibition is -2.6%. Take `O=C(O)CC[N+](=O)[O-]`: the inhibition is 12% [setting not given] (active). The result for `COc1ccc2c(c1OC)C(=O)O[C@H]2[C@@H]1c2cc3c(cc2CCN1C)OCO3` reads 12.6% (active); that for `NC(=O)COc1c(F)cc(SCCNS(=O)(=O)c2ccccc2)cc1F`, -12.8%. In the case of `NCC1(CC(=O)O)CCCCC1`, the inhibition is 4.2% [setting not given] (active). The result for `C[C@]12Cc3cn4c(nc3C=C1CCC1C2CC[C@@]2(C)[C@H]1CC[C@@]2(O)C#N)nc1ccccc14` (some centres undefined) reads -42.5%. For `Oc1ccc2c3c1O[C@H]1c4[nH]c5ccccc5c4C[C@@]4(O)C(C2)N(CC2CC2)CCC314` (some centres undefined) the value was 63.8% [setting not given] (active); for `N[C@@]1(C(=O)O)CC[C@@H](C(=O)O)C1`, 12.2% (active); for `CN1CCc2cccc(Cl)c2CC1`, 1.7% (active). As to `CC(C)=CCOc1c2occc2cc2ccc(=O)oc12`, the inhibition is 31.6% [setting not given] (active). For the compound `CN1CCc2cc(O)cc3c2[C@H]1Cc1ccc(O)c(O)c1-3`, the inhibition is 94% (active). The result for `NC1CC1c1ccccc1` (centres undefined) reads 14.9% (active); that for `O=C(Cc1ccc(Cl)c(Cl)c1)N1CCCCC1CN1CCCC1` (centres undefined), 2.1% (active). Turning to `CNCCc1c[nH]c2ccc(O)cc12`, the inhibition is 55.9% [setting not given] (active). For `CC(N)Cc1c[nH]c2ccc(O)cc12` (centres undefined) the value was 79% [setting not given] (active). For `CC(=O)NCCc1c[nH]c2ccccc12` the value was 35.3% [setting not given] (active); for `CN(N=O)c1cc(O)ccc1O`, 56% (active); for `Cc1cc([C@@H]2CCCN2C)on1`, 9.3% (active). The result for `NCC(O)c1cc(O)c(O)cc1F` (centres undefined) reads 72.8% (active); that for `C[Se]C[C@H](N)C(=O)O`, -0.1%; that for `Cc1sc2ccccc2c1CC1=NCCN1`, 9.6% (active). For the compound `NCC(CP(=O)(O)O)c1ccc(Cl)cc1` (centres undefined), the inhibition is -10.6%. The result for `CC(C)Oc1cccnc1N(C)C1CCN(Cc2ccccc2)CC1` reads 7% (active); that for `C#CCN[C@H](C)Cc1ccccc1`, 8.8% [setting not given] (active); that for `CCCC(C)(COC(N)=O)COC(=O)NC(C)C` (centres undefined), -3.5% [setting not given]. For `COC[C@H]1OC(=O)c2coc3c2[C@@]1(C)C1=C(C3=O)C2CCC(=O)[C@@]2(C)C[C@H]1OC(C)=O` (some centres undefined) the value was 49.7% (active); for `COc1ccc(OC)c(C(O)C(C)N)c1` (centres undefined), 10.6% [setting not given] (active); for `COc1cc(CC(C)N)c(OC)cc1I` (centres undefined), 7.8% [setting not given] (active). The result for `COc1ccccc1N1CCNCC1` reads -0.1% [setting not given]; that for `CC(NC(C)(C)C)C(=O)c1cccc(Cl)c1` (centres undefined), 0.2% [setting not given] (active).

Consider `CO[C@H]1CC=C2CCN3CCC4=C(CC(=O)OC4)[C@]23C1`, for which the inhibition is 0.7% (active). The result for `CCCN1CC[C@@H]2c3cc(O)ccc3CC[C@@H]21` reads 18.3% (active); that for `CCOC(=O)c1ncn2c1[C@@H]1CCCN1C(=O)c1cc(OC)ccc1-2`, 13.3% (active). For `NC(CP(=O)(O)O)C(=O)O` (centres undefined) the value was 2.2% (active). For `NC(=O)CI` the value was -4.6%.

Consider `CCCN(CCC)CCc1ccc(O)c(O)c1`, for which the inhibition is 56.8% (active). For `S=C(NC1CCCCC1)N1CCC(c2cnc[nH]2)CC1` the value was 4.8% (active); for `CCNC(=O)[C@H]1O[C@@H](n2cnc3c(N)ncnc32)C(O)[C@H]1O` (some centres undefined), 1.2% (active); for `CCCn1c(=O)c2[nH]c(C3CCCC3)nc2n(CCCOC(=O)c2ccc(S(=O)(=O)F)cc2)c1=O`, 10.4% (active). The result for `COc1ccc2[nH]cc(CCN)c2c1` reads -0.1% [setting not given]. Take `NC(Cc1ccc(N(CCCl)CCCl)cc1)C(=O)O` (centres undefined): the inhibition was 85.8% (active). The result for `CCS(=O)(=O)Nc1cccc(C(=C2CCCCC2)c2cnc[nH]2)c1` reads 14.3% (active); that for `CCCN(CCC)C1CCc2cccc(O)c2C1` (centres undefined), 5.5% (active).

As for `CN1C(=O)CCS(=O)(=O)C1c1ccc(Cl)cc1` (centres undefined), the inhibition is 18.9% (active). In the case of `CC(O)(CS(=O)(=O)c1ccc(F)cc1)C(=O)Nc1ccc(C#N)c(C(F)(F)F)c1` (centres undefined), the inhibition is 13.7% [setting not given] (active).

As for `c1ccc(C2CC2)c(OCC2=NCCN2)c1`, the inhibition was 21.8% (active). As for `NN=C(N)N`, the inhibition was 17.9% (active) and 6.7% (active). As to `COc1ccc(C(CN(C)C)C2(O)CCCCC2)cc1` (centres undefined), the inhibition is 7.4% (active). Consider `COC(=O)C1=CCCN(C)C1`, for which the inhibition was 0.6% [setting not given] (active).

Consider `C[C@@H](N)Cc1cnc[nH]1`, for which the inhibition is 21.1% (active). The result for `CC(C)c1cccc(C(C)C)c1O` reads 16.7% (active). The result for `CCN1C[C@@]2(COC)C3[C@@H](OC)C4[C@@H]1C3([C@@H]1C[C@@]3(O)[C@H](OC(=O)c5ccccc5)[C@@H]1[C@]4(OC(C)=O)[C@@H](O)[C@@H]3OC)[C@H](OC)C[C@H]2O` reads 4.1% (active); that for `CN[C@@H]1C[C@@H](c2ccc(Cl)c(Cl)c2)c2ccccc21`, 3.8% (active); that for `Cn1cnc(CCN)c1`, 10.9% (active). The result for `CCCN(CCC)CCc1c[nH]c2ccc(C(N)=O)cc12` reads -6.2% [setting not given]. On to `CC[C@@H](CO)NC(=O)[C@@H]1C=C2c3cccc4c3c(cn4C)C[C@H]2N(C)C1`, for which the inhibition is 9.7% [setting not given] (active). The result for `C/C(O)=C(\C#N)C(=O)Nc1cc(Br)ccc1Br` reads -6.8%; that for `N=C(N)c1ccc(CS(=O)(=O)F)cc1`, 7.2% (active). For `CC(Cc1ccc(OCC(=O)O)cc1)NCC(O)c1cccc(Cl)c1` (centres undefined) the value was 10.8% (active); for `CCC1(c2ccc(N)cc2)CCC(=O)NC1=O` (centres undefined), 27.6% [setting not given] (active); for `O=c1[nH]c2ccccc2n1C1CCN(CCCC(c2ccc(F)cc2)c2ccc(F)cc2)CC1`, -0.3% [setting not given].
